The full ranking holds about 8,300 sequences; the median of “log2 fold change of degron read counts, EGFP-low vs EGFP+ sorted cells (limma voom), compound-induced degradation” is about -1.1, and the highest 2% start at about 3.2. What follows is part of a selection rich in the highest values, with near analogues and random picks from the rest.
T1: CRBN, Q96SW2
T1 chain: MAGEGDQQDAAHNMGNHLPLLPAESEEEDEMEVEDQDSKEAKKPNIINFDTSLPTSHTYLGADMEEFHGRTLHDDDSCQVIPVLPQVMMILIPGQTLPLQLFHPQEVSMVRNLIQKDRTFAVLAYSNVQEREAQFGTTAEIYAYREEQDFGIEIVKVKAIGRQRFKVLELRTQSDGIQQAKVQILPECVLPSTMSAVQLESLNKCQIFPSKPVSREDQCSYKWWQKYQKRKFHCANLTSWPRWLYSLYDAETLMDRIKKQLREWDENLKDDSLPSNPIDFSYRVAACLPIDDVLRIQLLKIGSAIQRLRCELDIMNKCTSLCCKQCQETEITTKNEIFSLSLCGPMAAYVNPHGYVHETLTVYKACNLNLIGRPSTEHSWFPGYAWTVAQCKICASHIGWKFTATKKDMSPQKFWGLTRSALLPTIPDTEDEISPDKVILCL


Biological target: T1, CRBN, Q96SW2
Assay: log2 fold change of degron read counts, EGFP-low vs EGFP+ sorted cells (limma voom), compound-induced degradation; higher = more compound-induced degradation of the degron-EGFP fusion; degrons are variants of IKZF1/3 zinc finger 2; compound dose not given here
Conditions: Jurkat, 18 h
[1] = compound: compound 19 (5-tert-butyl-thalidomide)
[2] = compound: compound 22 (5-morpholino-thalidomide)
[3] = compound: compound 33 (diphenyl IMiD analogue)
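Further: pooled lentiviral library of zinc finger degron-EGFP fusions in mCherry-positive Jurkat cells, FACS-sorted after compound exposure, with degron abundance counted by next-generation sequencing.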

Sequence	log2 fold change of degron read counts [1]	log2 fold change of degron read counts [2]	log2 fold change of degron read counts [3]	log2 fold change of degron read counts (compound: thalidomide)
LGCEICGFPCTQKGNLLRHIKL [46L_47G_49E_50I_52G_53F_54P_55C_67L_, Q9UKT9]	-1.16	-1.81	-2.14	-1.69
FECEICGRNFTQKGNLLRHIKL [46F_47E_49E_50I_52G_53R_54N_55F_67L_, Q9UKT9]	-2.61	-2.28	-0.395	-0.731
LMCEICGFFCTQKGNLLRHIKL [46L_47M_49E_50I_52G_53F_54F_55C_67L_, Q9UKT9]	-0.461	-0.234	1.75	0.617
FNCEICGHGFTQKGNLLRHIKL [46F_47N_49E_50I_52G_53H_54G_55F_67L_, Q9UKT9]	-2.44	-2.67	-3.6	-2.95
FTCPVCGAQFTQKGNLLRHIKL [46F_47T_49P_50V_52G_53A_54Q_55F_67L_, Q9UKT9]	0.0342	2.63	2.78	2.72
FKCPICGHLFTQKGNLLRHIKL [46F_47K_49P_50I_52G_53H_54L_55F_67L_, Q9UKT9]	-2.52	-3	-3.86	-2.43
FTCNVCGAGFTQKGNLLRHIKL [46F_47T_49N_50V_52G_53A_54G_55F_67L_, Q9UKT9]	-0.827	-0.181	0.811	0.259
LQCEICGFDCTQKGNLLRHIKL [46L_47Q_49E_50I_52G_53F_54D_55C_67L_, Q9UKT9]	-2.82	-2.45	-2.23	-1.2
LTCNQCGFQCTQKGNLLRHIKL [46L_47T_49N_50Q_52G_53F_54Q_55C_67L_, Q9UKT9]	-2.38	-2.53	-1.48	-1.47
FRCDICGAYFTQKGNLLRHIKL [46F_47R_49D_50I_52G_53A_54Y_55F_67L_, Q9UKT9]	-1.87	-1.92	-0.0846	0.62
FACDICGACFTQKGNLLRHIKL [46F_47A_49D_50I_52G_53A_54C_55F_67L_, Q9UKT9]	2.85	0.596	-0.194	-1.27
FQCDICGACFTQKGNLLRHIKL [46F_47Q_49D_50I_52G_53A_54C_55F_67L_, Q9UKT9]	-0.256	2.12	1.17	3.3
FECDICGACFTQKGNLLRHIKL [46F_47E_49D_50I_52G_53A_54C_55F_67L_, Q9UKT9]	-0.944	-2.76	0.061	0.157
FWCDICGACFTQKGNLLRHIKL [46F_47W_49D_50I_52G_53A_54C_55F_67L_, Q9UKT9]	3.31	3.65	1.33	-0.4
FHCDICGACFTQKGNLLRHIKL [46F_47H_49D_50I_52G_53A_54C_55F_67L_, Q9UKT9]	1.53	1.18	-0.205	-1.25
FYCDICGACFTQKGNLLRHIKL [46F_47Y_49D_50I_52G_53A_54C_55F_67L_, Q9UKT9]	3.33	3.42	1.9	-0.704
FCCDICGACFTQKGNLLRHIKL [46F_47C_49D_50I_52G_53A_54C_55F_67L_, Q9UKT9]	1.6	1.36	1.87	0.543
FFCDICGACFTQKGNLLRHIKL [46F_47F_49D_50I_52G_53A_54C_55F_67L_, Q9UKT9]	3.31	3.14	1.33	-1.14
FTCDICGACFTQKGNLLRHIKL [46F_47T_49D_50I_52G_53A_54C_55F_67L_, Q9UKT9]	1.04	1.6	1.21	0.886
FSCDICGACFTQKGNLLRHIKL [46F_47S_49D_50I_52G_53A_54C_55F_67L_, Q9UKT9]	1.95	1.34	1.4	-0.055
FRCDICGACFTQKGNLLRHIKL [46F_47R_49D_50I_52G_53A_54C_55F_67L_, Q9UKT9]	-1.25	-1.11	1.03	0.116
FMCDICGACFTQKGNLLRHIKL [46F_47M_49D_50I_52G_53A_54C_55F_67L_, Q9UKT9]	-1.13	-0.637	1.57	-0.555

Source: the supplement of paper PMC12645437, “Orthogonal IMiD-Degron Pairs Induce Selective Protein Degradation in Cells” (ACS Chemical Biology, 2025)
